# Test results as given in PubChem BioAssay.
# Activity calls are given as the source filed them. Unless noted, no stated cut-off is given here; in the data, active means inhibition above about 80%; inactive means the rest.
# Assays:
# [1] = viability loss with induced miR-34 in A549 – imaging, A549 dox-inducible miR-34, nuclei and caspase counts, primary screen (AID 1347080;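 active means compounds whose cell count with miR-34 switched on is under 0.7 times the count with it off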); conditions: A549 miR-34 inducible, Hoechst nuclei count, 48 h
# [2] = MELAS cybrid and Rieske KO viability enhancers – cell-based, MELAS cybrids, Rieske KO mouse fibroblasts, CellTiter-Glo, primary screen (AID 1508586;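 active means mean z-score across replicates of 1.96 or higher in either the MELAS or the Rieske mutant cell line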;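 further: z relative to plate mean and SD of compound and empty wells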); conditions: low glucose
# [3] = growth inhibition, single agent or in combination, cell-based, chromothripsis tumors, cisplatin or BGB combos (AID 1671449); conditions: LFS_MB_P medulloblastoma cells;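 further: cells exposed for 96 hours; 0% = vehicle DMSO and 100% = killing by high DMSO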
# [4] = growth inhibition, single agent and combos, cell-based, chromothripsis tumors, cisplatin or BGB combos (AID 1671450); conditions: HDN33 neuroblastoma cells, stronger effect = higher value;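 further: cells exposed to compound for four days; 0% = vehicle DMSO and 100% = cell killing by high DMSO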
# [5] = growth inhibition, single agents and combos, ICB984, cell-based, cisplatin or BGB combos, synergistic combos for chromothripsis tumors (AID 1671451; call rule not given here;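 further: cells exposed for 96 hours before readout; 0% = vehicle DMSO and 100% = killing by high DMSO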); conditions: ICB984 medulloblastoma cells, drug combinations, stronger effect = higher value
# [6] = growth inhibition, single agents and combos, LFS_MB_1R, cell-based, cisplatin or BGB combos, synergistic combos for chromothripsis tumors (AID 1671452); conditions: LFS_MB_1R medulloblastoma cells, stronger effect = higher value;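 further: cells exposed for 96 hours before readout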
# [7] = growth inhibition, single agents and combos, HTB85, cell-based, BGB or cisplatin IC20 combos, synergistic combos for chromothripsis tumors (AID 1671453); conditions: HTB85 osteosarcoma cells, drug combinations, stronger effect = higher value;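 further: cells exposed for 96 hours before readout; 0% = vehicle DMSO and 100% = high DMSO killing control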
# [8] = growth inhibition, single agents and combos, CRL2098, cell-based, BGB or cisplatin IC20 combos, synergistic combos for chromothripsis tumors (AID 1671454); conditions: CRL2098 osteosarcoma cells, drug combinations, stronger effect = higher value;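 further: cells exposed for 96 h before readout; 0% = vehicle DMSO and 100% = killing by high DMSO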
# [9] = growth inhibition, single agents and combos, HD-MB03, cell-based, BGB or cisplatin IC20 combos, synergistic combos for chromothripsis tumors (AID 1671455; in the data active means inhibition above about 83%;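 further: 0% = vehicle DMSO and 100% = high DMSO as cytotoxic control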); conditions: HD-MB03 medulloblastoma cells, stronger effect = higher value
# [10] = growth inhibition, single agents and combos, UWB1.289, cell-based, BGB or cisplatin combos, synergistic combos for chromothripsis tumors (AID 1671456); conditions: UWB1.289 ovarian carcinoma cells, stronger effect = higher value;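 further: cells exposed to compound for four days; 0% = vehicle DMSO and 100% = killing by high DMSO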
# [11] = growth inhibition, single agents and combos, LFS_MB_2R, cell-based, cisplatin combos, synergistic combos for chromothripsis tumors (AID 1671457); conditions: LFS_MB_2R medulloblastoma cells, stronger effect = higher value;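 further: cells exposed to compound for four days before readout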
# [12] = growth inhibition, MDA-MB-436, cell-based, BGB or cisplatin combos, synergistic combos for chromothripsis tumors (AID 1671458; call rule not given here;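 further: cells exposed for 96 hours; 0% = vehicle DMSO and 100% = killing by high DMSO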); conditions: MDA-MB-436 breast carcinoma growth inhibition, drug combinations, stronger effect = higher value
# [13] = UWB1.289_BRCA1 ovarian cancer growth, cell-based, BGB or cisplatin combinations (AID 1671459); conditions: UWB1.289 BRCA1 ovarian carcinoma, drug combinations, stronger effect = higher value
# [14] = drug combination toxicity in non-malignant astrocytes – cell-based, BGB or cisplatin IC20 combos, cytotoxicity control for chromothriptic childhood tumor combination screen (AID 1671460); conditions: Human astrocytes, viability inhibition, drug combinations, at 0.5 µM, stronger effect = higher value;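 further: cells exposed to compounds for 96 hours before viability readout; 0% = vehicle and 100% = killing control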
# [15] = BT084 cell growth, single and combined drugs, ICGC_MB145, cisplatin and BGB IC40 combos (AID 1671461); conditions: BT084 medulloblastoma cells, drug combinations, stronger effect = higher value;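 further: cells exposed to drugs for 96 hours; 0% = vehicle DMSO and 100% = high DMSO full killing control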
# [16] = RCMB18 cell growth, single agent and combined, cisplatin and BGB IC40 combos (AID 1671462); conditions: RCMB18 medulloblastoma cells, stronger effect = higher value;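 further: cells exposed to compound for four days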
# [17] = CRL1545 cell growth, single agent and combined, cisplatin and BGB IC20 combos (AID 1671464); conditions: CRL1545 osteosarcoma cells, stronger effect = higher value;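 further: cells exposed to compound for 96 hours before readout; 0% = vehicle DMSO and 100% = high DMSO killing control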
# [18] = compounds altering viability of human ES cells (AID 493140; call rule not given here;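 further: cells exposed to compounds for four days before counting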); conditions: human embryonic stem cell survival screen; stronger effect = higher value
# [19] = P. berghei load reduction in hepatocytes – cell-based, HepG2, luciferase luminescence, HepG2 viability, primary screen (AID 624349; in the data active means parasite load remaining mostly below about 12%, no sharp cut-off; inactive means mostly above about 10%;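 further: 100% = mean of DMSO negative control wells on the same plate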); conditions: P. berghei liver stage in HepG2, luciferase luminescence, concentration not given here; parasite load remaining: stronger effect = lower value; viability: measured here: HepG2 viability without parasites
# [20] = stronger effect = lower value, cell number ratio, induced over uninduced
# [21] = measured here: relative caspase fold change +Dox/-Dox
# [22] = measured here: total cells with miR-34 induction, stronger effect = lower value
# [23] = measured here: total cells without miR-34 induction
# [24] = MELAS cybrid survival, CellTiter-Glo 48 h, stronger effect = higher value
# [25] = Rieske KO mouse fibroblast survival, CellTiter-Glo 72 h
# [26] = measured here: combination with BGB IC40, at 0.05 µM
# [27] = measured here: with BGB IC20 combination, at 0.5 µM
# [28] = measured here: with cisplatin IC20 combination, at 0.5 µM
# [29] = measured here: combination with cisplatin, at 0.5 µM
# [30] = measured here: combination with cisplatin, at 5 µM
smiles,measurement,setting,value
O=c1[nH]c(=O)n(C2CC(O)C(CO)O2)cc1I (configuration not stated),fold change,[1]; [20],0.851 (inactive)
same,fold change,[1]; [21],0.749
same,cell count,[1]; [22],6980
same,cell count,[1]; [23],8200
same,z-score,[2]; [24],-0.224 (inactive)
same,z-score,[2]; [25],-0.483
same,inhibition,"[3]; at 0.5 µM, stronger effect = higher value",4.71% (inactive)
same,inhibition,"[3]; measured here: combination with BGB IC20, at 0.005 µM",8.42%
same,inhibition,"[3]; measured here: combination with BGB IC40, at 0.005 µM",-21.4%
same,inhibition,[3]; [26],12.9%
same,inhibition,"[3]; measured here: combination with cisplatin, at 0.5 µM, stronger effect = higher value",-5.31%
same,inhibition,"[3]; measured here: combination with cisplatin, at 5 µM, stronger effect = higher value",2.43%
same,inhibition,"[4]; BGB combo, at 5 µM",9.54%
same,inhibition,[4]; at 0.5 µM,-18.4% (inactive)
same,inhibition,"[4]; cisplatin combo, at 5 µM",3.9%
same,inhibition,[4]; [27],-28.5%
same,inhibition,[4]; [28],-14%
same,inhibition,"[4]; single agent, at 5 µM",24%
same,inhibition,"[5]; BGB IC20 combo, at 0.005 µM",-15.6%
same,inhibition,"[5]; BGB IC40 combo, at 0.005 µM",-20.9%
same,inhibition,"[5]; BGB IC40 combo, at 0.05 µM",-13.7%
same,inhibition,[5]; at 0.5 µM,-8.85% (inactive)
same,inhibition,"[5]; cisplatin combo, at 0.05 µM",-13.7%
same,inhibition,"[5]; cisplatin combo, at 0.5 µM",-12.8%
same,inhibition,"[5]; cisplatin combo, at 5 µM",-9.03%
same,inhibition,"[5]; measured here: 5 uM single agent, at 5 µM",4.46%
same,inhibition,[6]; at 0.5 µM,-47.8% (inactive)
same,inhibition,[6]; [26],-9.63%
same,inhibition,[6]; [29],-105%
same,inhibition,[6]; [30],-24%
same,inhibition,[7]; at 0.5 µM,-28.2% (inactive)
same,inhibition,"[7]; measured here: with BGB IC20, at 0.5 µM",-26.8%
same,inhibition,"[7]; measured here: with BGB IC20, at 5 µM",-4.26%
same,inhibition,"[7]; measured here: with cisplatin IC20, at 0.5 µM",-39.9%
same,inhibition,"[7]; measured here: with cisplatin IC20, at 5 µM",-31.8%
same,inhibition,"[7]; single agent, at 5 µM",-17.4%
same,inhibition,[8]; at 0.5 µM,-42.2% (inactive)
same,inhibition,"[8]; measured here: combination with BGB at IC20, at 0.5 µM",-45.9%
same,inhibition,"[8]; measured here: combination with cisplatin at IC20, at 0.5 µM",-41.5%
same,inhibition,[9]; at 0.5 µM,-7.04% (inactive)
same,inhibition,"[9]; measured here: combo with BGB at IC20, at 0.5 µM",-3.12%
same,inhibition,"[9]; measured here: combo with cisplatin at IC20, at 0.5 µM",-7.71%
same,inhibition,[10]; at 0.5 µM,-5.21% (inactive)
same,inhibition,"[10]; measured here: inhibition with BGB combination, at 0.05 µM",-13.3%
same,inhibition,"[10]; measured here: inhibition with cisplatin combination, at 0.05 µM",-14.8%
same,inhibition,[11]; at 0.5 µM,-2.58% (inactive)
same,inhibition,[11]; [29],4.62%
same,inhibition,[11]; [30],-3.61%
same,inhibition,[12]; at 0.5 µM,-9.35% (inactive)
same,inhibition,"[12]; measured here: BGB combination, at 0.5 µM",-10.8%
same,inhibition,"[12]; measured here: BGB combination, at 5 µM",-16.9%
same,inhibition,"[12]; measured here: cisplatin combination, at 0.5 µM",-22.4%
same,inhibition,"[12]; measured here: cisplatin combination, at 5 µM",-10.7%
same,inhibition,"[13]; BGB combination, concentration series, at 5 µM",0.385%
same,inhibition,[13]; at 0.5 µM,-5.4% (inactive)
same,inhibition,"[13]; cisplatin combination, concentration series, at 5 µM",-6.29%
same,inhibition,[14],-11.4% (inactive)
same,inhibition,[14]; measured here: combo with BGB IC20,-7.44%
same,inhibition,[14]; measured here: combo with cisplatin IC20,-19.9%
same,inhibition,[15]; at 0.5 µM,-4.3% (inactive)
same,inhibition,"[15]; cisplatin combination, at 0.5 µM",-7.3%
same,inhibition,"[15]; cisplatin combination, at 5 µM",-44.5%
same,inhibition,"[15]; measured here: BGB IC40 combination 0.05 uM, at 0.05 µM",12.9%
same,inhibition,"[15]; single agent, at 5 µM",-7.11%
same,inhibition,[16]; at 0.5 µM,-5.93% (inactive)
same,inhibition,"[16]; cisplatin combo, at 5 µM",-28.2%
same,inhibition,"[16]; measured here: BGB IC40 combination, at 0.05 µM",-1.89%
same,inhibition,[16]; [29],-10.4%
same,inhibition,"[16]; single agent, at 5 µM",-39.8%
same,inhibition,[17]; at 0.5 µM,-56.2% (inactive)
same,inhibition,[17]; [27],-15.6%
same,inhibition,[17]; [28],-76.5%
same,inhibition,"[17]; single agent, at 0.05 µM",10.9%
same,inhibition,"[17]; single agent, at 5 µM",6.02%
O=C1OC(C(O)CO)C(O)=C1O (configuration not stated),fold change,[1]; [20],1.03 (inactive)
same,fold change,[1]; [21],1.05
same,cell count,[1]; [22],8100
same,cell count,[1]; [23],7850
same,z-score,[2]; [24],0.0982 (inactive)
same,z-score,[2]; [25],-0.298
CC(=O)O[C@]1(C(C)=O)CC[C@H]2[C@@H]3C=C(Cl)C4=CC(=O)C5CC5[C@]4(C)[C@H]3CC[C@@]21C (some centres not stated),survival,[18],12.6 (inactive)
same,parasite load remaining,[19],65.7% (inactive)
same,viability,[19],68.5%
same,fold change,[1]; [20],0.93 (inactive)
same,fold change,[1]; [21],0.98
same,cell count,[1]; [22],8920
same,cell count,[1]; [23],9590
same,z-score,[2]; [24],-0.145 (inactive)
same,z-score,[2]; [25],0.56
CCC(=O)OCC(=O)C1(OC(=O)CC)[C@H](C)C[C@H]2[C@H]3[C@H]([C@@H](O)C[C@@]21C)[C@@]1(C)C=CC(=O)C=C1C[C@H]3Cl (some centres not stated),survival,[18],4.33 (inactive)
same,parasite load remaining,[19],104% (inactive)
same,viability,[19],97.3%
same,fold change,[1]; [20],0.785 (inactive)
same,fold change,[1]; [21],1.32
same,cell count,[1]; [22],6260
same,cell count,[1]; [23],7980
same,z-score,[2]; [24],0.535 (inactive)
same,z-score,[2]; [25],0.903
O=C(O)C(O)C(O)C(O)C(O)C(=O)O (configuration not stated) (tested in a mixture with another compound),survival,[18],5.33 (inactive)
same,parasite load remaining,[19],114% (inactive)
same,viability,[19],71.7%
same,fold change,[1]; [20],0.895 (inactive)
same,fold change,[1]; [21],0.792
same,cell count,[1]; [22],8860
same,cell count,[1]; [23],9910
same,z-score,[2]; [24],-1.4 (inactive)
same,z-score,[2]; [25],-0.918
